Measurements taken from paper PMC7862700, “An all-to-all approach to the identification of sequence-specific readers for epigenetic DNA modifications on cytosine”.

Assays:
Assay in all cases: DAPPL (digital affinity profiling via proximity ligation, sequencing); 10 mM Tris-HCl pH 7.5, 50 mM NaCl, 1 mM DTT, 4% glycerol, room temperature, 30 min; GST-TFs on glutathione beads, 16-mer random dsDNA library, 0.1% formaldehyde crosslink after washing; high values mean tight binding
FEV = molecular target: T1, FEV (Homo sapiens, UniProt Q99581 1-238); details: protein: recombinant; tags: N-terminal GST; dsDNA, one strand shown
T1 sequence: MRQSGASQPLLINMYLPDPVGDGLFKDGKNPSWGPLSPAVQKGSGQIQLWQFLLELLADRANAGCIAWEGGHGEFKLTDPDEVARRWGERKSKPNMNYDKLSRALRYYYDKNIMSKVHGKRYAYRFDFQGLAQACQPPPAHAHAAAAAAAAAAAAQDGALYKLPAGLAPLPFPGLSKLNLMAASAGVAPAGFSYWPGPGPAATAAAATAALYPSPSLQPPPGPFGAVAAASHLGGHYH
Procedure, shortened: (§1)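 Yeast served to express human transcription factors as GST fusions, which were then captured on glutathione beads and labelled with DNA barcodes. Pooled with a tag-only sample, they were incubated with 200 nmole of a 16-mer random double-stranded DNA library for 30 min at room temperature in Tris/NaCl/DTT/glycerol buffer, washed, crosslinked with 0.1% formaldehyde, ligated by proximity, amplified by PCR and sequenced. Dividing each hexamer's read frequency for a factor by its frequency for the tag-only sample gives the binding signal.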

ETV5 = ETV5 (Homo sapiens, UniProt P41161 1-510); details: protein: recombinant; tags: N-terminal GST; dsDNA, one strand shown
Procedure, shortened: as §1

HSF1 = HSF1 (Homo sapiens, UniProt Q00613 1-529); details: protein: recombinant; tags: N-terminal GST; chain copies: 3; dsDNA, one strand shown
Procedure, shortened: as §1

SPIC = molecular target: T2, SPIC (Homo sapiens, UniProt Q8N5J4 1-248); details: protein: recombinant; tags: N-terminal GST; dsDNA, one strand shown
T2 sequence: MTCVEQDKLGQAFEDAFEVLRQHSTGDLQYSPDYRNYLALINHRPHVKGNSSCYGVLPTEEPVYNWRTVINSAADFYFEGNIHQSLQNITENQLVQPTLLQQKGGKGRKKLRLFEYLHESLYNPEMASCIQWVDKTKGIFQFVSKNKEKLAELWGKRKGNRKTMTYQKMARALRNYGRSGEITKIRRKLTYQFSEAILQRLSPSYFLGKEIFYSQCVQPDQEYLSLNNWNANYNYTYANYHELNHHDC
Procedure, shortened: as §1

ELF4 = ELF4 (Homo sapiens, UniProt Q99607 1-663); details: protein: recombinant; tags: N-terminal GST; dsDNA, one strand shown
Procedure, shortened: as §1

ELK4 = molecular target: T3, ELK4 (Homo sapiens, UniProt P28324-2 1-405); details: protein: recombinant; tags: N-terminal GST; dsDNA, one strand shown
T3 sequence: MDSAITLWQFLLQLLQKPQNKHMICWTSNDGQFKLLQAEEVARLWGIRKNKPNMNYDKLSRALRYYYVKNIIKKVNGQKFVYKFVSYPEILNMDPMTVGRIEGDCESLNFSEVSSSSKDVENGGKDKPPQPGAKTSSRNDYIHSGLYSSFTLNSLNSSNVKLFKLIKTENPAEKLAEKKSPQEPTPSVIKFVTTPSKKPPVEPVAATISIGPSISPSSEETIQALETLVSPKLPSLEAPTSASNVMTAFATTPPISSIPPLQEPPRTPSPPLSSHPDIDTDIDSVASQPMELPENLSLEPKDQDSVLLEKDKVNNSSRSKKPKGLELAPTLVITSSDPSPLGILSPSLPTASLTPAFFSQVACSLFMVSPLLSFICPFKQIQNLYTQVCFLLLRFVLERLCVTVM
Procedure, shortened: as §1

ETV2 = molecular target: T4, ETV2 (Homo sapiens, UniProt O00321 1-342); details: protein: recombinant; tags: N-terminal GST; dsDNA, one strand shown
T4 sequence: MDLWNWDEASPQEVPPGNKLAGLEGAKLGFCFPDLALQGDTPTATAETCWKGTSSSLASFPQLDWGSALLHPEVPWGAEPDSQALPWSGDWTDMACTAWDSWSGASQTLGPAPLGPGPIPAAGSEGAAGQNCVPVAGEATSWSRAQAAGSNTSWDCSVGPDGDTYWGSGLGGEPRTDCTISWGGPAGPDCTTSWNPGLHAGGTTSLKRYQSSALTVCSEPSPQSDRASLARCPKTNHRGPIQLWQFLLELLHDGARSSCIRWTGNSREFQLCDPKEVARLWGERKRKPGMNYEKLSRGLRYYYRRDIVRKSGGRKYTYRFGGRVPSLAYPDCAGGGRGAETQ
Procedure, shortened: as §1

ELF3 = molecular target: T5, ELF3 (Homo sapiens, UniProt P78545 1-371); details: protein: recombinant; tags: N-terminal GST; dsDNA, one strand shown
T5 sequence: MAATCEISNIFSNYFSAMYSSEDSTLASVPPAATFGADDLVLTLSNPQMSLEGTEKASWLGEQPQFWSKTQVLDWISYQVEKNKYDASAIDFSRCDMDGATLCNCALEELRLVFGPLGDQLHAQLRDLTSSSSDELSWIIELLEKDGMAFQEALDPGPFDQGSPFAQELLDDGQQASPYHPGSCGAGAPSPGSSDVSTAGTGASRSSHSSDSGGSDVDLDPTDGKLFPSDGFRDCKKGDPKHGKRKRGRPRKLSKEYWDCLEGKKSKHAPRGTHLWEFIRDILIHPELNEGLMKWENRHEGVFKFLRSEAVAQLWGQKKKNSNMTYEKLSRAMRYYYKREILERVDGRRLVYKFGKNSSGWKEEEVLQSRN
Procedure, shortened: as §1

CRX = CRX (Homo sapiens, UniProt O43186 1-299); details: protein: recombinant; tags: N-terminal GST; dsDNA, one strand shown
Procedure, shortened: as §1

ETV1 = ETV1 (Homo sapiens, UniProt P50549 1-477); details: protein: recombinant; tags: N-terminal GST; dsDNA, one strand shown
Procedure, shortened: as §1

CRX, sequence (O43186 whole entry): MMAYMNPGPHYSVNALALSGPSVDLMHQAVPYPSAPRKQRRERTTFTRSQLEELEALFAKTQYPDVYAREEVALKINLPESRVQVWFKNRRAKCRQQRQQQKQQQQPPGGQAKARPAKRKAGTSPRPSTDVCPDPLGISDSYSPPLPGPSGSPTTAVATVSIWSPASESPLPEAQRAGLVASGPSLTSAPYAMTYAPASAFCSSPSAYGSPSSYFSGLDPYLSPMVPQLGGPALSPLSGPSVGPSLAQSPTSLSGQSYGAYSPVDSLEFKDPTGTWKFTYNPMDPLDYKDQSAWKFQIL
HSF1, sequence (Q00613 whole entry): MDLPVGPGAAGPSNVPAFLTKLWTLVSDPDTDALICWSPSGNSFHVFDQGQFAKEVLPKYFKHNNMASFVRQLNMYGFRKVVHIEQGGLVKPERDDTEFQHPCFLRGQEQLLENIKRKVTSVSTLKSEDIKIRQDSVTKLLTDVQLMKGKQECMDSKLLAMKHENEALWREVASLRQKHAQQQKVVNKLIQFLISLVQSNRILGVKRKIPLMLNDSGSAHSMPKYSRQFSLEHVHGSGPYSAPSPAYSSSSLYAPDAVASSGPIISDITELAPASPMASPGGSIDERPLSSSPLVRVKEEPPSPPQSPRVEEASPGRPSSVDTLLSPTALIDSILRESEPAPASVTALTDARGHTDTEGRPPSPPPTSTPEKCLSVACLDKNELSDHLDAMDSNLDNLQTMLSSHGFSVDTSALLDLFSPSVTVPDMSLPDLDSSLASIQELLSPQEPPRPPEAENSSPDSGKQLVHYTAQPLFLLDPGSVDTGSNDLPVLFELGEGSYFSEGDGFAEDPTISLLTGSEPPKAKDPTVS
ETV5, sequence (P41161 whole entry): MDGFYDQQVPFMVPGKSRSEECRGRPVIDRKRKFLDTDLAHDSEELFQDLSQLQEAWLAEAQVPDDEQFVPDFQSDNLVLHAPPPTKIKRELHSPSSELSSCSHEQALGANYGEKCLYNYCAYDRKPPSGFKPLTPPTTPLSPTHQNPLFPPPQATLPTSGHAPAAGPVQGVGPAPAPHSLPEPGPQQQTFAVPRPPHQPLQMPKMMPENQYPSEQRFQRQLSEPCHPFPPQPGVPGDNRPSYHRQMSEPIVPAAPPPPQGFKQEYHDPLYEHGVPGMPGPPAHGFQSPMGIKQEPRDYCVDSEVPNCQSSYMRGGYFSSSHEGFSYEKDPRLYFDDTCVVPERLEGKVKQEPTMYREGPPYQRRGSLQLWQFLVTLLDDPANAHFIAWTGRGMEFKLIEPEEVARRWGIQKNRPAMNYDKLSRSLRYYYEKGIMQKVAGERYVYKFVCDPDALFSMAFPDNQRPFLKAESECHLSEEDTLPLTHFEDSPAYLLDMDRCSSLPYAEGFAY
ELF4, sequence (Q99607 whole entry): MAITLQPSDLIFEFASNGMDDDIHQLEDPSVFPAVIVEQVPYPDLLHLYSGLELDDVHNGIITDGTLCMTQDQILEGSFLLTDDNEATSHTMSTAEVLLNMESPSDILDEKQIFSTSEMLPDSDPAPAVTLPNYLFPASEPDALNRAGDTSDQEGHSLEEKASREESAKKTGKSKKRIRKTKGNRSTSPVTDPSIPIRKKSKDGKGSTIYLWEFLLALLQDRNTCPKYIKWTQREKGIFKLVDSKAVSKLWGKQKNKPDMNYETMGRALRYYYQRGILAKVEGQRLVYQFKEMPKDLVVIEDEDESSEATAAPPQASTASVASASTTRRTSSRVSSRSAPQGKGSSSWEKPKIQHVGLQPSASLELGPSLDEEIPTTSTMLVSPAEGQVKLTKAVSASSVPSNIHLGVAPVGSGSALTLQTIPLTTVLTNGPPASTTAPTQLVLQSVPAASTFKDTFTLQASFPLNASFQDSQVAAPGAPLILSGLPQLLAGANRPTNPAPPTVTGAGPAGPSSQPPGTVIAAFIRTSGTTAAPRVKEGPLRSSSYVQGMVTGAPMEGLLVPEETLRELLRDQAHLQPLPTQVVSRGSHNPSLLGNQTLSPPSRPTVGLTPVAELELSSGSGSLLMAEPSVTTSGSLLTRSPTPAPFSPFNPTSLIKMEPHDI
ETV1, sequence (P50549 whole entry): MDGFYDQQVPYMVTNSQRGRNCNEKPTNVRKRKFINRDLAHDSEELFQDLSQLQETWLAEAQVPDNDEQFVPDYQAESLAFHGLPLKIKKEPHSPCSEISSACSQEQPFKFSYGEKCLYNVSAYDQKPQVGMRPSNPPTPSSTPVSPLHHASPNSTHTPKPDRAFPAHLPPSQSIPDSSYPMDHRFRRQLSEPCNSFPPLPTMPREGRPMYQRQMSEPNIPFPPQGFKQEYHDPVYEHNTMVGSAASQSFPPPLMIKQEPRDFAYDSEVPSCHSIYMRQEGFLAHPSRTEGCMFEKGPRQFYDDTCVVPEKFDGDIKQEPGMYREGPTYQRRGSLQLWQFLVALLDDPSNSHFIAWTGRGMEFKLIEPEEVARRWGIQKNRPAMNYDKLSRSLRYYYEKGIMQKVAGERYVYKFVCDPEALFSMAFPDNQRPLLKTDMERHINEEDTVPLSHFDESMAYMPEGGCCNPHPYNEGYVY

Sequence: TTTTCA
- binding signal (FEV): 1.17 fold enrichment (6-mer frequency, TF over GST control)
- binding signal (ETV5): 1.2 fold enrichment (6-mer frequency, TF over GST control)
- binding signal (HSF1): 1.14 fold enrichment (6-mer frequency, TF over GST control)
- binding signal (SPIC): 1.22 fold enrichment (6-mer frequency, TF over GST control)
- binding signal (ELF4): 1.27 fold enrichment (6-mer frequency, TF over GST control)
- binding signal (ELK4): 1.2 fold enrichment (6-mer frequency, TF over GST control)
- binding signal (ETV2): 1.24 fold enrichment (6-mer frequency, TF over GST control)
- binding signal (ELF3): 1.31 fold enrichment (6-mer frequency, TF over GST control)
- binding signal (CRX): 1.28 fold enrichment (6-mer frequency, TF over GST control)
- binding signal (ETV1): 1.22 fold enrichment (6-mer frequency, TF over GST control)

Sequence: TACTCA
- binding signal (FEV): 1.24 fold enrichment (6-mer frequency, TF over GST control)
- binding signal (ETV5): 1.17 fold enrichment (6-mer frequency, TF over GST control)
- binding signal (HSF1): 1.12 fold enrichment (6-mer frequency, TF over GST control)
- binding signal (SPIC): 1.19 fold enrichment (6-mer frequency, TF over GST control)
- binding signal (ELF4): 1.23 fold enrichment (6-mer frequency, TF over GST control)
- binding signal (ELK4): 1.13 fold enrichment (6-mer frequency, TF over GST control)
- binding signal (ETV2): 1.17 fold enrichment (6-mer frequency, TF over GST control)
- binding signal (ELF3): 1.22 fold enrichment (6-mer frequency, TF over GST control)
- binding signal (CRX): 1.26 fold enrichment (6-mer frequency, TF over GST control)
- binding signal (ETV1): 1.19 fold enrichment (6-mer frequency, TF over GST control)

Sequence: ACCGAC
- binding signal (FEV): 1.36 fold enrichment (6-mer frequency, TF over GST control)
- binding signal (ETV5): 1.31 fold enrichment (6-mer frequency, TF over GST control)
- binding signal (HSF1): 1.05 fold enrichment (6-mer frequency, TF over GST control)
- binding signal (SPIC): 1.37 fold enrichment (6-mer frequency, TF over GST control)
- binding signal (ELF4): 1.31 fold enrichment (6-mer frequency, TF over GST control)
- binding signal (ELK4): 1.24 fold enrichment (6-mer frequency, TF over GST control)
- binding signal (ETV2): 1.36 fold enrichment (6-mer frequency, TF over GST control)
- binding signal (ELF3): 1.17 fold enrichment (6-mer frequency, TF over GST control)
- binding signal (CRX): 1.05 fold enrichment (6-mer frequency, TF over GST control)
- binding signal (ETV1): 1.37 fold enrichment (6-mer frequency, TF over GST control)

Sequence: AATCCT
- binding signal (FEV): 1.32 fold enrichment (6-mer frequency, TF over GST control)
- binding signal (ETV5): 1.43 fold enrichment (6-mer frequency, TF over GST control)
- binding signal (HSF1): 2.25 fold enrichment (6-mer frequency, TF over GST control)
- binding signal (SPIC): 1.3 fold enrichment (6-mer frequency, TF over GST control)
- binding signal (ELF4): 1.27 fold enrichment (6-mer frequency, TF over GST control)
- binding signal (ELK4): 1.33 fold enrichment (6-mer frequency, TF over GST control)
- binding signal (ETV2): 1.34 fold enrichment (6-mer frequency, TF over GST control)
- binding signal (ELF3): 1.25 fold enrichment (6-mer frequency, TF over GST control)
- binding signal (CRX): 3.32 fold enrichment (6-mer frequency, TF over GST control)
- binding signal (ETV1): 1.35 fold enrichment (6-mer frequency, TF over GST control)

Sequence: CTTTGA
- binding signal (FEV): 1.14 fold enrichment (6-mer frequency, TF over GST control)
- binding signal (ETV5): 1.18 fold enrichment (6-mer frequency, TF over GST control)
- binding signal (HSF1): 1.21 fold enrichment (6-mer frequency, TF over GST control)
- binding signal (SPIC): 1.4 fold enrichment (6-mer frequency, TF over GST control)
- binding signal (ELF4): 1.24 fold enrichment (6-mer frequency, TF over GST control)
- binding signal (ELK4): 1.41 fold enrichment (6-mer frequency, TF over GST control)
- binding signal (ETV2): 1.27 fold enrichment (6-mer frequency, TF over GST control)
- binding signal (ELF3): 1.16 fold enrichment (6-mer frequency, TF over GST control)
- binding signal (CRX): 1.23 fold enrichment (6-mer frequency, TF over GST control)
- binding signal (ETV1): 1.21 fold enrichment (6-mer frequency, TF over GST control)

Sequence: CCGACC
- binding signal (FEV): 1.71 fold enrichment (6-mer frequency, TF over GST control)
- binding signal (ETV5): 1.5 fold enrichment (6-mer frequency, TF over GST control)
- binding signal (HSF1): 1.14 fold enrichment (6-mer frequency, TF over GST control)
- binding signal (SPIC): 1.45 fold enrichment (6-mer frequency, TF over GST control)
- binding signal (ELF4): 1.54 fold enrichment (6-mer frequency, TF over GST control)
- binding signal (ELK4): 1.61 fold enrichment (6-mer frequency, TF over GST control)
- binding signal (ETV2): 1.46 fold enrichment (6-mer frequency, TF over GST control)
- binding signal (ELF3): 1.63 fold enrichment (6-mer frequency, TF over GST control)
- binding signal (CRX): 1.13 fold enrichment (6-mer frequency, TF over GST control)
- binding signal (ETV1): 1.53 fold enrichment (6-mer frequency, TF over GST control)

Sequence: ATGCAT
- binding signal (FEV): 1.18 fold enrichment (6-mer frequency, TF over GST control)
- binding signal (ETV5): 1.19 fold enrichment (6-mer frequency, TF over GST control)
- binding signal (HSF1): 1 fold enrichment (6-mer frequency, TF over GST control)
- binding signal (SPIC): 1.31 fold enrichment (6-mer frequency, TF over GST control)
- binding signal (ELF4): 1.28 fold enrichment (6-mer frequency, TF over GST control)
- binding signal (ELK4): 1.11 fold enrichment (6-mer frequency, TF over GST control)
- binding signal (ETV2): 1.27 fold enrichment (6-mer frequency, TF over GST control)
- binding signal (ELF3): 1.07 fold enrichment (6-mer frequency, TF over GST control)
- binding signal (CRX): 1.05 fold enrichment (6-mer frequency, TF over GST control)
- binding signal (ETV1): 1.15 fold enrichment (6-mer frequency, TF over GST control)
